Laboratory results from PubChem BioAssay AID686978 (National Center for Advancing Translational Sciences (NCATS), 2013).
Several values for one entry are separate records, joined by “and”; a condition that tells them apart may be missing. Equal entries are not always repeated. The campaign covered roughly 420,000 compounds. About 64,000 (15%) were called active. Not shown: some 27% with an inconclusive outcome. The call rests on the fitted dose curve; in most records, active means well fitted inhibition curve with a large enough effect; inconclusive means small, poorly fitted or top-dose-only effect; inactive means flat fitted curve, though single readings scatter. A selection follows. Some structures have more than one record in an assay (separate samples or runs), and their calls can disagree.

Assay: qHTS for Inhibitors of human tyrosyl-DNA phosphodiesterase 1 (TDP1): qHTS in cells in absence of CPT; further: nearly all actives have a fitted effect of over 55% in size
Conditions: DT40 Tdp1-/- hTDP1 cells, no CPT, ATP luminescence, 48 h; activity change, negative = growth inhibition: at 46.2 µM (top of the series)
Procedure, shortened: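 Luminescent ATP content (CellTiter-Glo) served as the growth readout. Knockout chicken DT40 cells expressing human TDP1 were exposed to compounds without camptothecin for a minimum 48 hr at 37 °C.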
On the % scale 0 is the no-effect control and ±100 the full control effect; potency means the concentration at half of the fitted maximal effect.

Row | Structure (SMILES) | activity change, negative = growth inhibition | Potency
1 | O=C(Cc1ccccc1)n1nc(-c2ccccc2)nc1NCc1ccco1 | -20.2% (inactive) | –
2 | COC(=O)c1cc(C(=O)CSc2nc(C)cc(C)n2)ccc1O | -0.488% (inactive) | –
3 | CC(CN1CCC(n2nccc2NC(=O)C2CCCC2)CC1)c1ccccc1 (stereo unspecified) | -3.11% (inactive) | –
4 | CCOC(=O)c1c(C)nn(-c2ncccc2NC(=O)CCC(=O)O)c1C | -16.1% (inactive) | –
5 | C#CCOCCOCCOCCNc1nc(N2CCN(C(=O)[C@H](C(C)C)n3cc(CCO)nn3)CC2)nc(N2CCN(C(=O)[C@H](C(C)C)n3cc(CCO)nn3)CC2)n1 | 6.58% (inactive) | –
6 | Cc1ccc2c(C(=O)CN3CCCC3)c(C)[nH]c2c1 | -27.5% (inactive) | –
7 | COc1ccc(NC(=O)c2ccc(OC)cc2)cc1 | -7.09% (inactive) | –
8 | Cc1cccc(CCNS(=O)(=O)c2ccc3c(c2)NC(=O)CO3)c1 | -17.4% (inactive) | –
9 | CCn1c(CC(=O)Nc2ccccc2C)nnc1SCC(=O)NC1=NCCS1 | -27% (inactive) | –
10 | C=CCn1c(SCC(=O)NC)nnc1C12CC3CC(CC(C3)C1)C2 | -17.5% (inactive) | –
11 | COC(C/C=C/C(=O)[C@@H](C)OCc1ccccc1)OC | – | 18.4 µM (active)
12 | COc1ccc(CNC(=O)C(=O)NCC2OCCN2C(=O)c2ccc(OC)cc2)cc1 (stereo unspecified) | -16.3% (inactive) | –
13 | COc1ccc(C(C)(O)c2nc(-c3ccc(C)c(C)c3)cs2)cc1 (stereo unspecified) | – | 18.4 µM (active)
14 | CSCCC(NC(=O)c1ccc(=O)n(C)n1)c1nc2ccccc2[nH]1 (stereo unspecified) | -21.1% (inactive) | –
15 | COCCNC(=O)COc1ccc(C)c(C)c1 | -9.12% (inactive) | –
16 | CCCC12CN3CC(CCC)(CN(C1)C3c1c[nH]c3ccc(OC)cc13)C2=O (stereo unspecified) | – | 10.3 µM (active)
17 | COc1cccc(/C=N/Nc2ccc(S(=O)(=O)Nc3ccccc3C(=O)O)cc2[N+](=O)[O-])c1O | -4.64% (inactive) | –
18 | O=C1CN(C(=O)COC(=O)/C=C/c2ccc(F)cc2)c2ccccc2N1 | -5.94% (inactive) | –
19 | COc1ccc(N/N=C2/CCCCC2=O)cc1 | -3.32% (inactive) | –
20 | Cc1cc(C)cc(NC(=O)CN2C(=O)c3ccccc3C2=O)c1 | -10.3% (inactive) | –
21 | Cc1cccc(NC(=O)COC(=O)c2ccccc2OCc2cccc(Br)c2)c1 | – | 22.4 µM (active)
22 | Cc1cc2nc(-c3ccc(NC(=O)c4cc5ccccc5o4)cc3)oc2cc1C | -3.82% (inactive) | –
23 | CCC(C(=O)OCCN(CC)CC)c1ccccc1 (stereo unspecified) | – | inactive
24 | Cc1ccc(S(=O)(=O)c2c[nH]c3ccc(C)cc3c2=O)cc1 | -4.84% (inactive) | –
25 | CCCn1c(=N)n(CC(O)COc2ccccc2OC)c2ccccc21 (stereo unspecified) | – | 7.31 µM (active)
26 | O=C(c1cc2cc(Br)cc(Br)c2oc1=O)N1CCOCC1 | 3.73% (inactive) | –

Row | Structure (SMILES) | activity change, negative = growth inhibition | Potency
27 | COc1ccc(OC)c(NC(=O)c2cc(-c3cc(F)ccc3OCC3CCCO3)n[nH]2)c1 (stereo unspecified) | – | 9.2 µM (active)
28 | OCC[C@H]1C[C@H](O)[C@@H](O)[C@]2(CCc3ccccc3O2)O1 | -2.75% (inactive) | –
29 | Cc1ccc(-c2csc(NNC(=O)c3ccccc3)n2)cc1 | – | 5.17 µM (active)
30 | CCOn1c(=O)c(=O)n(O)c2ccccc21 | 6.1% (inactive) | –
31 | CCC(C)N1CC(=O)N2Cc3[nH]c4ccccc4c3C[C@H]2C1=O (stereo partly specified) | -16.6% (inactive) | –
32 | O=C(CN1CCCCC1)Nc1ccccc1C(=O)NC1CC1 | -14.5% (inactive) | –
33 | CCOc1ccc2nc(N3CCC(C(=O)Nc4cc(C)ccc4C)CC3)sc2c1 | – | 16.4 µM (active)
34 | CCCc1nc2scc(-c3ccc(C)cc3)c2c(=O)n1N | – | 18.4 µM (active)
35 | COc1ccc(CN(C)C(=O)Cc2ccsc2)c(OC)c1OC | -6.23% (inactive) | –
36 | COc1ccc(C2CC(c3cccs3)=NN2c2ccc(F)cc2)cc1OC (stereo unspecified) | -7.92% (inactive) | –
37 | COc1ccccc1C(=O)N(C1=NC(C)CS1)c1ccc(Cl)cc1 (stereo unspecified) | -5.33% (inactive) | –
38 | Cn1ccsc1=NC(=O)c1cc(S(=O)(=O)N2CCOCC2)ccc1Cl | 1.11% (inactive) | –
39 | COc1cc(CNc2ncn[nH]2)ccc1OCc1ccccc1C | -14.2% (inactive) | –
40 | O=C(Nc1ccccc1Cl)NC1(C(=O)N2CCOCC2)CCCCC1 | – | inactive
41 | O=C(c1ccc2c(c1)OCO2)N1CCNc2ccccc2C1 | -12.9% (inactive) | –
42 | Cc1cc(NC(=O)CSc2nc3ccccc3n2CC(C)C)no1 | -4.04% (inactive) | –
43 | CCC(C)NC(=O)Cn1nc(C(F)(F)F)c2c1CCC2 (stereo unspecified) | -14% (inactive) | –
44 | CC1(C)C(=O)C2(CCCCC2)C(=O)OC1c1cccs1 (stereo unspecified) | -15.1% (inactive) | –
45 | CCOC(=O)c1ccc(-n2c(C)nc3c(cnn3-c3ccccc3C)c2=O)cc1 | -27.8% (inactive) | –
46 | CC(=O)O[C@]1(C(C)=O)CC[C@H]2[C@@H]3C=C(C)C4=CC(=O)CC[C@]4(C)[C@H]3CC[C@@]21C | – | inactive and 23.1 µM (active)
47 | CN(C)C1CN(Cc2cn(Cc3ccccc3)nn2)S(=O)(=O)C1 (stereo unspecified) | -19.1% (inactive) | –
48 | Cc1cc(C)n(CCC(=O)N2CCN(S(=O)(=O)c3ccc(C)c(C)c3)CC2)n1 | 10.6% (inactive) | –
49 | CC(CC(=O)Nc1ccc(F)cc1F)S(=O)(=O)c1ccc2c(c1)NC(=O)CO2 (stereo unspecified) | -1.12% (inactive) | –
50 | Cc1ccc(S(=O)(=O)NCC(C)NS(C)(=O)=O)cc1 (stereo unspecified) | -8.89% (inactive) | –
51 | CCOC(=O)c1c(NC(C)=O)c2c3c(sc2n1Cc1c(C)cc(C)cc1C)CCCC3 | – | 13 µM (active)
52 | CC(C)N(c1ccccc1)c1ncnc(NCCC(=O)O)c1[N+](=O)[O-] | -3.06% (inactive) | –

Row | Structure (SMILES) | activity change, negative = growth inhibition | Potency
53 | COc1cc(C(=O)Nc2cc(C(F)(F)F)ccc2N2CCOCC2)ccc1O | – | inactive
54 | CCOCCCNC(=O)C(=O)NCCCOCC | -0.2% (inactive) | –
55 | COc1cccc(-c2nc3cc(C)ccc3o2)c1 | -25.6% (inactive) | –
56 | COCCCNc1nc2ccccc2nc1NS(=O)(=O)c1ccc(F)cc1 | -1.47% (inactive) | –
57 | CC(C)C(=O)Nc1c(O)c2ccccc2[nH]c1=O | -18.3% (inactive) | –
58 | COc1ccc2[nH]cc(CCN3C(=O)c4ccc(C(=O)O)cc4C3=O)c2c1 | -14.5% (inactive) | –
59 | O=S(=O)(c1cccc(C(F)(F)F)c1)N1CCN(c2cnccn2)CC1 | -22.1% (inactive) | –
60 | COc1ccc(C(=O)OCC(=O)NCC2CCCCC2)cc1S(=O)(=O)N1CCCc2ccccc21 | -23.6% (inactive) | –
61 | O=[N+]([O-])c1ccc(N2CCOCC2)cc1 | -11.2% (inactive) | –
62 | O=C(CNC(=O)c1cccnc1)N/N=C/c1cc(Br)c(O)c(Br)c1 | -14.5% (inactive) | –
63 | O=C(Cc1ccccc1)NC(=S)Nc1ccc(N2CCCCC2)cc1 | – | 23.1 µM (active)
64 | CC1O[C@H](OC2C(COC3OC(CO)C(O)[C@H](O)C3O)OC(OC3CC[C@]4(C)C(CC[C@@]5(C)[C@@H]4C=C[C@]46OC[C@@]7(CCC(C)(C)C[C@H]74)C(O)C[C@@]56C)C3(C)C)C(O)C2O)C(O)C(O)C1O (stereo partly specified) | 7.51% (inactive) | –
65 | CC(C)Cc1cc(C(=O)Nc2cc(Br)ccc2O)no1 | – | 14.6 µM (active)
66 | COc1ccc(C)cc1S(=O)(=O)N(CC(=O)Nc1cccc([N+](=O)[O-])c1)c1ccc(C)cc1 | – | 13 µM (active)
67 | COC(=O)[C@@]1(Sc2ccc(C)cc2)CC(=O)N(c2cccc(SC)c2)[C@@H]1c1ccccc1 | -80.6% (inactive) | –
68 | COc1cccc(NC(=O)N(Cc2cn(C)c3ccccc23)C2CCCCCC2)c1 | – | 5.8 µM (active)
69 | COc1ccc(CCNS(=O)(=O)c2ccc(C(=O)NCc3ccco3)cc2)cc1OC | -12.5% (inactive) | –
70 | O=C(CC1C(=O)NCCN1CC(c1ccccc1)c1ccccc1)NCCc1cn[nH]c1 (stereo unspecified) | -18.8% (inactive) | –
71 | CCOCCn1ccc2c(OCC(=O)NCc3ccc(C)cc3)cccc2c1=O | -13.9% (inactive) | –
72 | Cc1ccc(SCC(=O)Nc2ccc3c(c2)OCCO3)cc1 | -4.73% (inactive) | –
73 | COC(=O)c1ccc(COc2ccc(C#N)cc2)o1 | 3.16% (inactive) | –
74 | C[n+]1cc(-c2ccccc2)oc1-c1ccccc1 | -10.1% (inactive) | –
75 | OC(c1nc2ccc(F)cc2[nH]1)C(O)c1nc2ccc(F)cc2[nH]1 (stereo unspecified) | -27.1% (inactive) | –
76 | CCOc1cccc(=O)c2c(C)n(CC3CCCO3)c(C)c12 (stereo unspecified) | -21.8% (inactive) | –
77 | O=C(Cn1cnc2c(oc3ccccc32)c1=O)Nc1ccc(OC(F)(F)F)cc1 | -3.72% (inactive) | –
78 | COc1ccccc1CNC(=O)CCCNS(=O)(=O)c1cccc2nsnc12 | -2.92% (inactive) | –

Row | Structure (SMILES) | activity change, negative = growth inhibition | Potency
79 | CCN(CC)S(=O)(=O)c1ccc(N(C)Cc2ccc(C(F)(F)F)cc2)nc1 | – | 13 µM (active)
80 | CCC1OC(c2ccc([N+](=O)[O-])cc2)=Nc2ccccc21 (stereo unspecified) | -0.861% (inactive) | –
81 | CCCCN1C(N)=NC[C@@H]1CC1CCCCC1 | – | 16.4 µM (active)
82 | COc1cccc(N2CC(NS(=O)(=O)c3cccs3)CC2=O)c1 (stereo unspecified) | -5.55% (inactive) | –
83 | COc1ccc(Sc2ccc(NC(=O)c3cccc(Cl)c3)cc2C#N)cc1 | – | 23.1 µM (active)
84 | NC1=NC2(CCCCC2)N(c2ccc(F)cc2F)C(N)=N1 | -19.6% (inactive) | –
85 | CC1(C)OC(=O)C2=C(CC(c3ccccc3)OC2CCc2ccccc2)O1 (stereo unspecified) | – | 23.1 µM (active)
86 | CCCOc1ccc(C(=O)C(CCC(CNCC)C(=O)c2ccc(OCCC)cc2)CNCC)cc1 (stereo unspecified) | – | 0.92 µM (active)
87 | COc1ccc2c(c1OC)C(=O)N(c1ncn[nH]1)C2 | -0.222% (inactive) | –
88 | C[C@H](NC(=O)C1CC(=O)N(c2ccc3c(c2)OCCO3)C1)C(=O)N1CCC(C(=O)O)CC1 (stereo partly specified) | 17.9% (inactive) | –
89 | CCOC(=O)N1CCN(S(=O)(=O)N2CCCC(C(=O)NCCCN3CCC(C)CC3)C2)CC1 (stereo unspecified) | 21.8% (inactive) | –
90 | C=C(C)c1cccc(C(C)(C)NC(=O)N2CCN(c3ncccn3)CC2)c1 | -17.4% (inactive) | –
91 | COCCN1C(=O)N[C@@H](c2ccccc2)C(C(=O)OC)=C1C | -8.68% (inactive) | –
92 | COc1cc(/C=C2/C(=O)NN(c3cccc(Cl)c3)C2=O)cc(Br)c1O | -2.28% (inactive) | –
93 | Cc1ccc(NC(=O)C/C(N)=N/O)cc1Cl | -5.52% (inactive) | –
94 | COC(=O)Cc1c(-c2[nH]c3ccccc3c2CC(=O)OC)[nH]c2ccccc12 | – | 14.6 µM (active)
95 | CCN(CCCCOC(=O)c1ccc(OC)c(OC)c1)C(C)Cc1ccc(OC)cc1 (stereo unspecified) | -25% (inactive) | –
96 | CCCOC1CCCN(Cc2cn(C)nc2-c2ccccc2F)C1 (stereo unspecified) | -22.2% (inactive) | –
97 | CCOc1ccc(N2CC(c3nc4ccccc4n3CCOc3ccc(OC)cc3)CC2=O)cc1 (stereo unspecified) | – | 23.1 µM (active)
98 | CN1/C(=C\C=C2\N=C(c3ccc(F)cc3)OC2=O)C(C)(C)c2ccccc21 | – | 23.1 µM (active)
99 | CCn1nc(C)c(NC(=O)/C=C/c2ccc(OC)c(COc3ccc(Br)cc3)c2)c1C | – | 20.6 µM (active)
100 | O=C(CSc1ccc([N+](=O)[O-])cn1)Nc1ccc(N2CCOCC2)c(Cl)c1 | -0.829% (inactive) | –
101 | CC(=O)Oc1cccc(C(=O)Nc2ccccc2NC(=O)c2cccc(OC(C)=O)c2)c1 | -21.2% (inactive) | –
